Source: the supplement of paper PMC13380429

Legend:
[1] = test system: Vero E6 infected with SARS-CoV-2; assay: morphology score (similarity to uninfected cells); higher = more like uninfected cells; settings: 24 h
[2] = test system: Vero E6 infected with SARS-CoV-2; assay: SARS-CoV-2 infection rate relative to infected DMSO; higher = more infection, active = 60 or less; settings: 24 h

Structure (SMILES) | morphology score [1] | SARS-CoV-2 infection rate [2]
CCC(CC)COC(=O)[C@H](C)N[P@](=O)(OC[C@H]1O[C@@](C#N)(c2ccc3c(N)ncnn23)[C@H](O)[C@@H]1O)Oc1ccccc1 [Remdesivir] (10 µM) | 0.761 | 26% (active)
CCC(=O)c1cc(-c2ccc(Cl)cc2)n(-c2ccc(S(N)(=O)=O)cc2)c1C (10 µM) | 0.104 | 102% (inactive)
CN1CCC(CNc2ccc3ncc(-c4cccc(OC(F)(F)F)c4)n3n2)CC1 (0.833333 µM) | 0.201 | 108% (inactive)
CCC(=O)O[C@@](Cc1ccccc1)(c1ccccc1)[C@@H](C)CN(C)C [levopropoxyphene] (10 µM) | -0.0577 | 109% (inactive)
N#Cc1c(N)nc(SCC(N)=O)c(C#N)c1-c1ccc(OCC2CC2)cc1 (10 µM) | -0.0282 | 108% (inactive)
O=C1C(=Cc2cccnc2)C(=O)c2ccccc21 (10 µM) | 0.19 | 99% (inactive)
CCCCCCCC/C=C/CCCCCCCC(=O)OC[C@H]1O[C@@H](n2ccc(N)nc2=O)C(F)(F)[C@@H]1O [gemcitabine-elaidate] (0.833333 µM) | 0.0895 | 112% (inactive)
CC(C)N(C[C@H]1O[C@@H](n2cnc3c(N)ncnc32)[C@H](O)[C@@H]1O)[C@H]1C[C@@H](CCc2nc3cc(C(C)(C)C)ccc3[nH]2)C1 (10 µM) | 0.122 | 110% (inactive)
CC(C)c1onc(-c2c(Cl)cccc2Cl)c1COc1ccc(/C=C/c2cccc(C(=O)O)c2)c(Cl)c1 (10 µM) | 0.151 | 96.5% (inactive)
